esBAF inh: inhibitors of esBAF chromatin remodeling in mouse ES cells; Bmi1-luciferase knock-in reporter, 24 h; 100% = twice the neutral-well signal; reporter increase, % at 12.5 µM; 350,000 tested, 2% active; in the data active means activation above about 40%; inconclusive means no clear call, values can overlap the other calls;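 further: 0% = median of the plate's neutral control wells and 100% = double that signal; a rise in the Bmi1 reporter signal indicates esBAF inhibition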
Wnt bcat act: activators of Wnt/beta-catenin signaling; AID 743398; activation, % at 9.35 µM; 300,000 tested, 1.2% active; Wnt/beta-catenin reporter cell assay, activator, plate reader; in the data active means activation above about 30%, passing the limit was not always enough; inconclusive means no clear call, values can overlap the other calls;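 further: 0% = neutral control wells and 100% = positive control wells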
MITF act: MITF TRPM1 promoter activation in melanoma cells; 300,000 tested, 0.75% active; activation, % at 12.5 µM; SK-MEL-5 TRPM1-promoter luciferase, 24 h; % of positive control, neutral wells = 0;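 active means mean activation of at least 80% with every replicate also reaching 80%; inconclusive means mean reaches 80% but some replicate falls short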;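 further: 0% = neutral control wells and 100% = parthenolide positive control wells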
HSF1 inhib: HSF1 inhibition; AID 2098; 300,000 tested, 0.77% active; activity change, negative = inhibition, % at 7.5 µM (by protocol); NIH3T3-HGL HSE-luciferase, MG132-induced, luminescence 8 h; stronger effect = lower value;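 active means more than half of replicate wells show activity change below -50%, luminescence cut by over half; inconclusive means some wells, but at most half, below -50%; inactive means no replicate well below -50%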;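 further: luciferase reports HSF-1 transcriptional activity via heat shock element; 0% = median of DMSO wells and -100% = zero luminescence signal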
HSF1 activator: increases HSF-1 driven luciferase reporter signal. NIH3T3-HGL HSF-1 luciferase reporter, MG132, 8 h; 100% = twice DMSO control signal. activation, % at 9 µM. 300,000 tested, 1.7% active;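 active means mean replicate activation of at least 50% with a set share of replicates each reaching 50%; inconclusive means only one of those two conditions met; inactive means mean below 50% and too few replicates reaching it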;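 further: 0% = median of the neutral control wells and 100% = twice that signal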
The depositor's hits bear a star; ? = inconclusive; / = no result shown. Rows were chosen to be rich in hits. Some 3.9% of all compounds tested hit in one or more screens of this group.

SMILES	esBAF inh	Wnt bcat act	MITF act	HSF1 inhib	HSF1 activator
C[C@H](CO)N1C[C@H](C)[C@H](CN(C)Cc2ccncc2)Oc2ccc(NC(=O)NC3CCCCC3)cc2CC1=O	-2.9	/	/	/	/
COc1ccc(C2Nc3ccccc3C(=O)N2c2ccc(C)cc2)cc1Cn1cc([N+](=O)[O-])cn1 (configuration not stated)	39.2	7.2	91.2*	31.4	46.6
Cc1cc(C)c2[nH]c(O)c(N=Nc3ccc(C(=O)O)cc3)c2c1	47.3*	1.3	-2.2	-11.8	-11.7
S=C(NCc1ccco1)N1CCN(C(c2ccccc2)c2ccccc2)CC1	-6.1	/	-1.3	35.7	57.6*
Cn1cc(S(=O)(=O)Nc2ccc3c(c2)OCCO3)cn1	-30.3	4.9	3.7	-62.5*	-67.1
CCSc1ccc(NC(=O)c2cccnc2)cc1	36.8	36.7*	/	5.3	-19.8
Cn1c(=O)c2c(ncn2CC(=O)N/N=C/C=C/c2ccccc2)n(C)c1=O	/	/	6.9	3.7	-6.5
O=C(c1ccccc1)c1nnc(-c2ccccc2F)o1	30.4	60.5*	/	9.6	35.3
Clc1ccc(SCCn2cncn2)cc1	-5.7	1.3	/	-14.1	-4.7
CCN(CC)S(=O)(=O)c1ccc(N2CCc3ccccc3C2)nc1	20.8	1.2	31.0	54.0	72.7*
COCC(=O)Nc1ccc2c(c1)C(=O)N(C)C[C@@H](OC)[C@H](C)CN(Cc1cccc(F)c1)[C@H](C)CO2	-12.8	/	/	/	/
CC(/C=C/c1ccc2c(c1)OCO2)=N\NC(=O)c1cccc([N+](=O)[O-])c1	5.6	-0.3	-3.9	-2.2	-4.0
O=C(NCCOc1ccccc1F)c1ccc2c(=O)n3c(nc2c1)CCC3	6.1	45.9*	44.1	/	/
CCCCCCCSc1ncnc2[nH]ncc12	70.2*	3.5	24.0	/	/
CCn1c2ccccc2c2cc(NC(=O)CSc3nnc(-c4cccc(OC)c4)n3N)ccc21	/	/	/	20.3	57.8*
Cc1ccc(CNC(=O)C2CC(c3cccc([N+](=O)[O-])c3)=NO2)o1 (configuration not stated)	45.3*	25.8	55.9	18.4	12.0
CCC(=O)N[C@@H]1CC[C@H](CCNC(=O)Nc2ccc(C(F)(F)F)cc2)O[C@H]1CO	-19.1	/	/	/	/
Oc1ccccc1OCc1nc2ccccc2s1	40.9*	/	74.3	33.4	74.5*
Cc1ccccc1C(=O)Nc1cccc(C(=O)N/N=C/c2ccc3c(c2)OCO3)c1	42.6*	0.9	38.5	7.5	8.7
FC(F)Sc1ccc(NC(=S)NC2CCCCC2)cc1	50.5*	/	69.2	14.8	29.3
CCC(=O)Nc1ccc2c(c1)C(=O)N(C)C[C@@H](OC)[C@H](C)CN(C(=O)CC1CC1)[C@H](C)CO2	2.8	/	/	/	/
CNC(=O)CSc1nc2nn(-c3ccccc3)c(=O)c-2c2n1CCCCC2	-3.2	0.5	4.9	15.5	20.3
c1cncc(CN=C2Nc3ccccc3CS2)c1	/	-0.4	-11.6	4.5	15.3
CC1(C)CC(=O)C=C(c2ccc(-c3ccccc3)cc2)C1	73.6*	27.5	142.0*	/	/
Nc1ccc(S(=O)(=O)N2CCC(Cc3ccccc3)CC2)cc1	2.4	-4.8	-8.2	-54.5*	-63.9
SMILES	esBAF inh	Wnt bcat act	MITF act	HSF1 inhib	HSF1 activator
Cc1ccccc1S(=O)(=O)N1C[C@H](O)COC[C@H]2O[C@@H](CC(=O)NCCc3ccccc3)CC[C@@H]21	2.4	/	/	/	/
COc1ccc(NC(=O)c2ccc(-c3ccccc3Cl)o2)cc1	30.1	24.0	115.8*	20.2	21.4
COc1ccc2c(c1)CC/C(=C\Nc1ccc3c(c1)OCO3)C2=O	53.2*	26.1	?	5.6	14.6
CCc1ccc(Nc2ncc3c(n2)CC(C)CC3=O)cc1 (configuration not stated)	/	17.4	106.7*	19.9	25.3
Cc1cc(=O)[nH]c(N/N=C/c2ccc([N+](=O)[O-])cc2)n1	/	/	/	-10.2	-7.2
O=C(COC(=O)c1ccc([N+](=O)[O-])o1)Nc1ccc2c(c1)OC(F)(F)O2	-6.9	1.0	/	/	/
Cn1c(=O)c2c(nc(SCCN3CCOCC3)n2Cc2ccc(F)cc2)n(C)c1=O	56.4*	/	51.6	16.2	28.8
Cc1ccc2oc(C(=O)NC3CCS(=O)(=O)C3)c(C)c2c1 (configuration not stated)	/	2.0	9.9	5.2	13.7
COc1ccccc1S(=O)(=O)N(C)C[C@@H]1Oc2ncc(-c3ccc(C)cc3)cc2C(=O)N([C@H](C)CO)C[C@H]1C	3.1	/	/	/	/
O=C(Nc1nnc(-c2ccc(F)cc2)s1)c1ccco1	46.3*	15.0	106.2*	7.8	38.5
CCCNC(=O)N(C)C[C@H]1Oc2ncc(C#CC3(O)CCCC3)cc2C(=O)N([C@@H](C)CO)C[C@H]1C	1.3	/	/	/	/
COc1ccc2c(c1)CC/C(=C/c1cc(OC)c(OC)c(OC)c1)C2=O	-4.2	-4.0	6.6	2.7	-14.9
Nn1cnnc1N/N=C/c1ccc(F)cc1	1.2	-0.1	3.6	37.0	55.1*
Cc1nnnn1/C(=C\c1ccccc1)C(=O)OCC(=O)Nc1ccc(Cl)cc1F	4.9	-6.6	-50.0	341.3	333.5*
O=C1NCCN/C1=C\C(=O)c1ccc(Br)cc1	/	63.0*	/	22.0	39.9
N#C/C(=C/c1ccc(OC(=O)c2ccc(Br)s2)cc1)c1nc2ccccc2[nH]1	83.4*	9.2	67.5	/	/
Cc1ccc(S(=O)(=O)Nc2cccc3c2O[C@@H](CN(C)C(=O)Nc2cccc4ccccc24)[C@H](C)CN([C@@H](C)CO)C3=O)cc1	13.3	/	/	/	/
COc1ccccc1NC(=O)N[C@@H]1CC[C@H](CCn2cc(C3(O)CCCC3)nn2)O[C@@H]1CO	-5.1	/	/	/	/
O=C(CCSc1ccccn1)Nc1ccc(Br)cc1	/	61.7*	58.4	20.7	35.2
Cc1ccc(C)c(NC(=O)COc2coc(CN3CCc4ccccc4C3)cc2=O)c1	/	-5.5	-20.9	-51.1*	-61.7
COc1ccccc1-c1cc2nc(C)c(CCC(=O)NCc3ccc(F)cc3)c(C)n2n1	/	2.6	6.7	8.1	7.3
Cc1ccc(NC(=O)c2sc(N)nc2-c2ccc([N+](=O)[O-])cc2)cc1C	-0.6	0.0	14.0	23.3	42.4
Cc1cccc(-c2nc3cc([N+](=O)[O-])ccc3o2)c1	57.1*	28.4	90.9*	27.8	49.6
O=C(c1cc([N+](=O)[O-])cc([N+](=O)[O-])c1)N(Cc1nnc(-c2ccccc2Cl)o1)C1CC1	/	-2.0	-32.6	10.8	31.6
CCOC(=O)Cn1c(-c2ccccn2)nc2ccccc21	2.1	/	-3.5	-5.7	-11.4
SMILES	esBAF inh	Wnt bcat act	MITF act	HSF1 inhib	HSF1 activator
O=C(NCC(F)(F)F)[C@@H]1[C@@H](CO)[C@@H]2Cn3c(cccc3=O)[C@H]1N2CC1CCCCC1	-0.4	/	/	/	/
Cc1noc(/C=C/c2ccco2)c1S(=O)(=O)N1CCC(C(=O)NCc2ccco2)CC1	/	-0.3	/	-72.3*	-78.4
O=C(Nc1nc(-c2ccc([N+](=O)[O-])cc2)cs1)c1c(F)cccc1F	12.6	1.9	15.8	7.4	26.6
CCCNC(=O)N1[C@H](CO)[C@H](c2ccc(C3=CCCC3)cc2)[C@H]1CNC(=O)CC	-2.9	/	/	/	/
O=S(=O)(c1cccs1)N1CCC(Cc2ccccc2)CC1	0.3	/	8.4	0.9	-16.9
CCCNC(=O)NC1CCCCCCC1	/	2.3	2.8	-3.1	17.7

Source: PubChem BioAssay
